According to PubChem BioAssay AID540326 (Broad Institute, 2011):
Some of the results follow. The source made the active and inactive calls.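 The calls were made as follows: active = quenching, a falling signal, with AC50 below a set limit tied to the top valid dose (actives reach about 32 µM in these data); inconclusive = no clear call, values can overlap the other calls; inactive = rising signal, and the rest.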

Experiment: DiI-HDL fluorescence quenchers, cell-free, dose response, artefact control for SR-BI HDL uptake inhibitor project, biochemical, cherry-pick samples, plate reader fluorescence (AID 540326)
Conditions: 30 min; series mostly up to 35 µM

CC(=O)OC1C2(CC3N4C(=O)C5(CO)SSC4(CC31O)C(=O)N5C)OC(C)C(C)(C)C2=O (stereo unspecified)
outcome: inactive
